PubChem BioAssay AID1159580 (chemical genetic matrix, 2015)
About 2,000 (36%) of roughly 5,500 compounds were called active. Not shown: some 18% with an inconclusive outcome. No stated cut-off is given here; in the data, active means normalized growth mostly below about 0.91 (no sharp cut-off); inconclusive means no clear call, values can overlap the other calls; inactive means mostly above about 0.92. The list shows a part of the results.

Assay: chemical genetic growth profiling, strain panel (AID 1159580);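 further: tested at 20 µM; growth read once vehicle control cultures reached saturation at 30 °C; 1 = growth at the plate median or of vehicle wells; lower values mean less growth of the strain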
Settings: growth OD

Measured: normalized growth

Cc1cc(NC(=O)C2=C(O)c3ccccc3S(=O)(=O)N2C)no1
active: S. cerevisiae deletion strains, locus YKL068W, hits give low values 0.924 | S. cerevisiae deletion strains, locus YKL085W, strain MDH1 (second series), hits give low values 0.906 | S. cerevisiae deletion strains, locus YKL085W, strain MDH1, hits give low values 0.906
inactive: S. cerevisiae deletion strains, locus YJR066W, strain TOR1, hits give low values 0.893 | S. cerevisiae deletion strains, locus YKL009W, strain mrt4, hits give low values 0.928 | S. cerevisiae deletion strains, locus YKL160W, strain elf1, hits give low values 0.996 | S. cerevisiae deletion strains, locus YKL190W, strain CNB1, hits give low values 0.976 | S. cerevisiae deletion strains, locus YKR001C, strain vps1, hits give low values 0.973 | S. cerevisiae deletion strains, locus YKR026C, strain gcn3, hits give low values 0.956 | S. cerevisiae deletion strains, locus YKR091W, strain srl3, hits give low values 0.95 | S. cerevisiae deletion strains, locus YLL001W, strain dnm1, hits give low values 0.992 | S. cerevisiae deletion strains, locus YLL026W, hits give low values 0.968 | S. cerevisiae deletion strains, locus YLL041C, strain sdh2, hits give low values 0.96 | S. cerevisiae deletion strains, locus YLR027C, strain aat2, hits give low values 0.975 | S. cerevisiae deletion strains, locus YLR039C, strain RIC1, hits give low values 0.96 | S. cerevisiae deletion strains, locus YLR058C, strain SHM2, hits give low values 0.984 | S. cerevisiae deletion strains, locus YLR102C, strain apc9, hits give low values 0.95 | S. cerevisiae deletion strains, locus YLR113W, strain HOG1, hits give low values 0.929 | S. cerevisiae deletion strains, locus YLR221C, strain rsa3, hits give low values 0.968 | S. cerevisiae deletion strains, locus YLR258W, strain gsy2, hits give low values 0.971 | S. cerevisiae deletion strains, locus YLR262C, strain YPT6 (second series), hits give low values 0.999 | S. cerevisiae deletion strains, locus YLR262C, strain YPT6, hits give low values 0.977 | S. cerevisiae deletion strains, locus YLR268W, strain sec22, hits give low values 0.969 | S. cerevisiae deletion strains, locus YLR320W, strain mms22, hits give low values 0.955 | S. cerevisiae deletion strains, locus YLR330W, strain CHS5, hits give low values 0.962 | S. cerevisiae deletion strains, locus YLR342W, strain FKS1 (second series), hits give low values 1.01 | S. cerevisiae deletion strains, locus YLR342W, strain FKS1, hits give low values 0.975 | S. cerevisiae deletion strains, locus YLR357W, strain rsc2, hits give low values 0.994 | S. cerevisiae deletion strains, locus YLR370C, strain arc18, hits give low values 0.98 | S. cerevisiae deletion strains, locus YLR371W, strain rom2, hits give low values 0.967 | S. cerevisiae deletion strains, locus YLR384C, strain iki3, hits give low values 0.954 | S. cerevisiae deletion strains, locus YLR418C, strain cdc73, hits give low values 0.951 | S. cerevisiae deletion strains, locus YML016C, strain PPZ1, hits give low values 0.987 | S. cerevisiae deletion strains, locus YML032C, strain rad52, hits give low values 0.985 | S. cerevisiae deletion strains, locus YML120C, strain ndi1, hits give low values 0.947 | S. cerevisiae deletion strains, locus YML124C, strain tub3, hits give low values 0.954 | S. cerevisiae deletion strains, locus YMR058W, strain fet3, hits give low values 0.976 | S. cerevisiae deletion strains, locus YMR078C, strain ctf18, hits give low values 0.924 | S. cerevisiae deletion strains, locus YMR125W, strain sto1, hits give low values 0.955 | S. cerevisiae deletion strains, locus YMR129W, hits give low values 0.956 | S. cerevisiae deletion strains, locus YMR205C, strain PFK2, hits give low values 0.989 | S. cerevisiae deletion strains, locus YMR223W, strain ubp8, hits give low values 0.944 | S. cerevisiae deletion strains, locus YMR231W, strain pep5, hits give low values 0.967 | S. cerevisiae deletion strains, locus YMR307W, strain GAS1, hits give low values 0.961 | S. cerevisiae deletion strains, locus YNL067W, strain RPL9B, hits give low values 1.01 | S. cerevisiae deletion strains, locus YNL071W, strain lat1, hits give low values 0.976 | S. cerevisiae deletion strains, locus YNL183C, strain NPR1, hits give low values 0.879 | S. cerevisiae deletion strains, locus YNL209W, strain ssb2, hits give low values 0.96 | S. cerevisiae deletion strains, locus YNL233W, strain BNI4, hits give low values 1.04 | S. cerevisiae deletion strains, locus YNL248C, strain rpa49, hits give low values 0.973 | S. cerevisiae deletion strains, locus YNL250W, strain rad50, hits give low values 0.908 | S. cerevisiae deletion strains, locus YNL271C, strain bni1, hits give low values 0.923 | S. cerevisiae deletion strains, locus YNL298W, strain CLA4, hits give low values 0.923 | S. cerevisiae deletion strains, locus YNL307C, strain MCK1, hits give low values 0.947 | S. cerevisiae deletion strains, locus YNL322C, strain KRE1 (second series), hits give low values 0.953 | S. cerevisiae deletion strains, locus YNL322C, strain KRE1, hits give low values 0.978 | S. cerevisiae deletion strains, locus YNR049C, strain mso1, hits give low values 0.967 | S. cerevisiae deletion strains, locus YNR052C, strain pop2, hits give low values 0.955 | S. cerevisiae deletion strains, locus YOL006C, strain TOP1, hits give low values 1.03 | S. cerevisiae deletion strains, locus YOL012C, strain htz1 1.14 | S. cerevisiae deletion strains, locus YOL147C, strain pex11, hits give low values 0.942 | S. cerevisiae deletion strains, locus YOR001W, strain rrp6, hits give low values 0.997 | S. cerevisiae deletion strains, locus YOR061W, strain CKA2, hits give low values 0.992 | S. cerevisiae deletion strains, locus YOR069W, strain VPS5, hits give low values 0.972 | S. cerevisiae deletion strains, locus YOR070C, strain gyp1, hits give low values 0.971 | S. cerevisiae deletion strains, locus YOR080W, strain dia2, hits give low values 0.974 | S. cerevisiae deletion strains, locus YOR083W, strain WHI5, hits give low values 0.964 | S. cerevisiae deletion strains, locus YOR106W, strain vam3, hits give low values 0.996 | S. cerevisiae deletion strains, locus YOR136W, strain idh2, hits give low values 0.978 | S. cerevisiae deletion strains, locus YOR144C, strain elg1, hits give low values 0.956 | S. cerevisiae deletion strains, locus YOR184W, strain ser1, hits give low values 0.945 | S. cerevisiae deletion strains, locus YOR231W, strain MKK1, hits give low values 0.993 | S. cerevisiae deletion strains, locus YOR265W, strain rbl2, hits give low values 0.966 | S. cerevisiae deletion strains, locus YOR270C, strain vph1, hits give low values 0.969 | S. cerevisiae deletion strains, locus YOR290C, strain snf2, hits give low values 0.977 | S. cerevisiae deletion strains, locus YOR316C, strain cot1, hits give low values 0.94 | S. cerevisiae deletion strains, locus YPL051W, strain arl3, hits give low values 0.989 | S. cerevisiae deletion strains, locus YPL078C, strain atp4, hits give low values 0.981 | S. cerevisiae deletion strains, locus YPL106C, strain sse1, hits give low values 0.954 | S. cerevisiae deletion strains, locus YPL240C, strain hsp82, hits give low values 0.973 | S. cerevisiae deletion strains, locus YPL256C, strain CLN2, hits give low values 0.905 | S. cerevisiae deletion strains, locus YPR119W, strain clb2, hits give low values 0.945 | S. cerevisiae deletion strains, locus YPR141C, strain kar3, hits give low values 0.919 | S. cerevisiae deletion strains, locus YPR163C, strain tif3, hits give low values 0.931 | S. cerevisiae deletion strains, locus YPR167C, strain met16, hits give low values 0.943 | S. cerevisiae deletion strains, strain wtn01, hits give low values 0.961 | S. cerevisiae strains, strain wild type, hits give low values 0.983
